# Values without a mark were called inactive. Inconclusive results are not listed. Activity calls are given as the source filed them. Calls come from the whole dose curve; as a rule, active = well fitted curve in the direction sought with a large enough effect; inconclusive = small, poorly fitted or top-dose-only effect, or another doubt; inactive = no such curve, though single readings can be large; an effect the other way counts as inactive or inconclusive.
# Biological target: Cytochrome P450 2C9 (Homo sapiens) (UniProt P11712)
# Sequence (P11712 whole entry, looked up): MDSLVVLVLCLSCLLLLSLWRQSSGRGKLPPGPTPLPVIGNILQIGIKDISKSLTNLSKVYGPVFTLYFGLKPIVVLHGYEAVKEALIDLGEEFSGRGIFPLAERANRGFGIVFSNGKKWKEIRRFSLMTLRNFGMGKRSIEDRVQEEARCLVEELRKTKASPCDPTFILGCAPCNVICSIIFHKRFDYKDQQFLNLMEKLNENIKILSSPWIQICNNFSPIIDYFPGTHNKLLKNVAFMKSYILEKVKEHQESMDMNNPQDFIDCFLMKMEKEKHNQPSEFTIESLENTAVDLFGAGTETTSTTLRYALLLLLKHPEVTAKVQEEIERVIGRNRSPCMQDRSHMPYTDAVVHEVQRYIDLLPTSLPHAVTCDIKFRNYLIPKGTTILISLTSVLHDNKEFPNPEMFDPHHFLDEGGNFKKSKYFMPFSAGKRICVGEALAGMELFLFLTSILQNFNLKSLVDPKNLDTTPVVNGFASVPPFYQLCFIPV
# Assay: qHTS Assay for Inhibitors and Substrates of Cytochrome P450 2C9 (AID 883); note: % is set by controls: 0 for no effect and ±100 for the full control effect; nearly all actives have a fitted effect of over 60% in size
# Conditions: recombinant CYP2C9, luciferin-H luminescence, 60 min; series mostly up to 57.1 µM; activity change, negative = inhibition: at the top concentration
# In short: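 Luminescent read-out of deoxyluciferin hydroxylation, normalized to 57uM sulphaphenazole (AC100). Reaction: 10nM enzyme, 100uM Luciferin-H (equal to KM), 25mM KPO4, 10 min compound preincubation, then 60 min with NADPH regeneration, both at 37C.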
row,SMILES,"activity change, negative = inhibition"
1,Nc1nc(N)c2nc(CNc3ccc(C(=O)N[C@H](CCC(=O)O)C(=O)O)cc3)cnc2n1,44.2%
2,c1ccc(-c2cc3c(nc2-c2ccccc2)CCNC3)cc1,-10% [at 11.4 µM]
3,CCCCCCCCCC[Si](C)(C)CCC(=O)N[C@@H](Cc1ccc(C)cc1)c1ccccc1,37.5%

# Biological target: Cytochrome P450 3A4 (Homo sapiens) (UniProt P08684)
# Assay: qHTS Assay for Inhibitors and Substrates of Cytochrome P450 3A4 (AID 884); note: nearly all actives have a fitted effect of over 50% in size; note: potency is the fitted concentration of half-maximal effect; for activity change, negative = inhibition: % is set by controls: 0 for no effect and ±100 for the full control effect
# Conditions: recombinant CYP3A4, Luciferin-PPXE luminescence; series mostly up to 57.1 µM; activity change, negative = inhibition: at the top concentration
# In short: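 20 nM human CYP3A4 with 25 uM Luciferin-PPXE (at KM) in 200 mM KPO4, preincubated 10 min with compound; NADPH regeneration started a 60 min RT reaction. Luciferin detected by luminescence, normalized to 57 uM ketoconazole as full inhibition.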
SMILES,Potency,"activity change, negative = inhibition"
CC1=CC[C@@H]2[C@@H](C1)c1c(O)cc(CC#CCCCNS(C)(=O)=O)cc1OC2(C)C,2.51 µM (active),–
CC(C)CC(N)C1(c2ccc(Cl)cc2)CCC1 (stereo unspecified),1.58 µM (active),–
C=C(CO)C1Cc2c(ccc3c2OC2COc4cc(OC)c(OC)cc4C2C3=O)O1 (stereo unspecified),31.6 µM (active),–
CC[C@H](C(=O)[C@H](C)[C@H](O)[C@H](C)CCc1ccc(C)c(O)c1C(=O)O)[C@H]1O[C@](CC)([C@@H]2CC[C@@](O)(CC)[C@H](C)O2)C[C@H]1C,7.94 µM (active),–
CC1=C2C(=COC(C)C2C)C(=O)C(C(=O)O)=C1O (stereo unspecified),15.8 µM (active),–
O=C(OC1Cc2c(O)cc(O)cc2OC1c1cc(O)c(O)c(O)c1)c1cc(O)c(O)c(O)c1 (stereo unspecified),20 µM (active),–
CC(C)C(C)/C=C/C(C)C1CCC2C3=CCC4CC(=O)CC[C@@]4(C)C3CC[C@]21C (stereo partly specified),–,95.3%
c1cc(Cc2cnc[nH]2)ccn1,3.98 µM (active),–
CC1=C(CC[C@H](C)CO)O[C@@H]2C[C@@H]3[C@H]4CC[C@H]5C[C@@H](O)CC[C@]5(C)[C@@H]4CC(=O)[C@@]3(C)[C@@H]12,–,87.6% [at 11.4 µM]
COc1ccc(-c2oc3cc(OC)ccc3c(=O)c2O)cc1,12.6 µM (active),–
CC(=O)[C@]1(O)CCC2C3C=C(Cl)C4=CC(=O)C5CC5[C@@]4(C)C3CC[C@]21C (stereo partly specified),–,48.7%
O=C1NO[C@H]2[C@@H]1CN[C@@H]2C(=O)O,–,-13.5%
O=C1NO[C@@H]2CN[C@@H](C(=O)O)[C@H]12,–,-5.5%
COc1cc2c(cc1OC)C1C(=O)c3c(O)cc4c(c3OC1CO2)C=CC(C)(C)O4 (stereo unspecified),15.8 µM (active),–
O=S(=O)(O)c1cc(N=C=S)ccc1/C=C/c1ccc(N=C=S)cc1S(=O)(=O)O,12.6 µM (active),–
Cc1ccc2oc(-c3ccccc3)cc(=O)c2c1,10 µM (active),–
CC(C)C1C(=O)N2CCCC2[C@]2(O)O[C@@](NC(=O)[C@@H]3C=C4c5cccc6[nH]cc(c56)C[C@H]4N(C)C3)(C(C)C)C(=O)N12 (stereo partly specified),1.26 µM (active),–
CCCCCCCCCc1ccc(OCCOCCOCCOCCOCCOCCOCCOCCOCCO)cc1,31.6 µM (active),–

SMILES,Potency,"activity change, negative = inhibition"
COc1ccc2[nH]c(C(=O)c3ccccc3)cc2c1,7.94 µM (active),–
CC(C)=CCCC(C)C1CC[C@@]2(C)C3=C(CC[C@@]12C)C1(C)CCC(O)C(C)(C)C1CC3 (stereo partly specified),15.8 µM (active),–
C[C@@]12CC[C@@H]3[C@H](CCC4=CC(=O)CC[C@]43C)[C@@H]1CC[C@@H]2C(=O)Cn1cnc2c(=S)nc[nH]c21,–,119% [at 11.4 µM]
N#CC(C#N)=NNc1cccc(Cl)c1,1.26 µM (active),–
CC(=O)OCC(=O)[C@@]1(O)CCC2C3CC[C@H]4CC(O)CC[C@@]4(C)C3C(=O)C[C@]21C (stereo partly specified),12.6 µM (active),–
COC(=O)[C@@H]1C[C@@]2(O)[C@@H](O)[C@@H](O)[C@@H](O)C[C@H]2N1Cc1cccnc1,–,-17.2%
COc1cc2c3cc1Oc1c(OC)c(OC)cc4c1[C@@H](Cc1ccc(O)c(c1)Oc1ccc(cc1)C[C@@H]3N(C)CC2)N(C)CC4,20 µM (active),–
C[C@@]12CCC3c4ccc(O)cc4CCC3C1CCC2O (stereo partly specified),–,-7.09%
Clc1cc(Cl)c(Cl)c(Cl)c1Cl,–,14.8%
CC(=O)OC1C[C@]2(C)C(C(C)=O)CCC2C2CCC3=CC(=O)CC[C@@]3(C)C12 (stereo partly specified),7.94 µM (active),–
COc1cc2c(cc1O)C(CCc1ccc(Cl)cc1)N(C)CC2 (stereo unspecified),–,-9.96%
CC1(C)CC(N=C=O)CC(C)(CN=C=O)C1 (stereo unspecified),25.1 µM (active),–
CC1(C)C(=O)C=C[C@]2(C)C1CC(=O)[C@]1(C)C2CC[C@@]2(C)C(c3ccoc3)OC(=O)C3O[C@@]321 (stereo partly specified),2.51 µM (active),–
Cc1[nH]cnc1CCN,–,-16%
CC(=O)OC1CC[C@@]2(C)C3CC(=O)[C@]4(C)C(C(C)=O)=CCC4C3CC[C@H]2C1 (stereo partly specified),–,124%
COc1cc2c(cc1OC)C1C(=O)c3c(cc4c(c3O)C=CC(C)(C)O4)OC1CO2 (stereo unspecified),15.8 µM (active),–
CC(=O)O[C@H]1CC[C@@]2(C)[C@@H](CC[C@H]3[C@H]2CC(=O)[C@@]2(C)[C@@H]3C[C@H]3CC(C)=CC(=O)[C@H]32)C1,–,295% [at 11.4 µM]
C[C@@]12CC[C@H]3[C@@H](CCC4=CC(=O)CC[C@]43C)[C@H]1CC[C@H]2C(=O)CO,–,7.17% [at 25.6 µM]

# Biological target: Cytochrome P450 3A4 (Homo sapiens) (UniProt P08684)
# Assay: qHTS Assay for Activators of Cytochrome P450 3A4 (AID 885); note: nearly all actives have a fitted effect of over 65% in size; note: potency is the fitted concentration of half-maximal effect
# Conditions: recombinant CYP3A4, Luciferin-PPXE luminescence, 60 min; series mostly up to 57.1 µM; activity change, positive = activation: at the top concentration
# In short: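 20nM CYP3A4 + 25uM Luciferin-PPXE (=KM), 200mM KPO4; cpd 10 min RT; NADPH regen, 60 min RT; stop w/ detection buffer, 20 min; luminescence. Normalized to 57 uM ketoconazole.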
# Target sequence in this assay (P08684 whole entry, looked up): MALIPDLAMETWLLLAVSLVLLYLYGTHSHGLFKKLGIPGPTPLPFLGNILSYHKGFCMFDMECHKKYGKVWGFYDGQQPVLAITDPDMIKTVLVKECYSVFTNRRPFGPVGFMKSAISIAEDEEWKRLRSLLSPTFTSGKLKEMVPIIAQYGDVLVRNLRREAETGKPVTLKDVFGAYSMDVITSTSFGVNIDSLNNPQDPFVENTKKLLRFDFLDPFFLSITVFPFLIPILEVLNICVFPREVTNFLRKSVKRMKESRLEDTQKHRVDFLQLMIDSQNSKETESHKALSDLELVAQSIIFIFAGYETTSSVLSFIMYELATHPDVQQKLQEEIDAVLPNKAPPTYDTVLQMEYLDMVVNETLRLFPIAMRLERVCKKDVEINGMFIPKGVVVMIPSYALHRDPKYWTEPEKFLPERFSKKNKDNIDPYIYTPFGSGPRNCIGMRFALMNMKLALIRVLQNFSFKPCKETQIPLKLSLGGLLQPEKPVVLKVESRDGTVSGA
SMILES,"activity change, positive = activation",Potency
CC1=CC[C@@H]2[C@@H](C1)c1c(O)cc(CC#CCCCNS(C)(=O)=O)cc1OC2(C)C,-103%,–
CC(C)CC(N)C1(c2ccc(Cl)cc2)CCC1 (stereo unspecified),-102%,–
C=C(CO)C1Cc2c(ccc3c2OC2COc4cc(OC)c(OC)cc4C2C3=O)O1 (stereo unspecified),-72.9%,–
CC1=C2C(=COC(C)C2C)C(=O)C(C(=O)O)=C1O (stereo unspecified),-74.5%,–
O=C(OC1Cc2c(O)cc(O)cc2OC1c1cc(O)c(O)c(O)c1)c1cc(O)c(O)c(O)c1 (stereo unspecified),-62.3%,–
CC(C)C(C)/C=C/C(C)C1CCC2C3=CCC4CC(=O)CC[C@@]4(C)C3CC[C@]21C (stereo partly specified),–,25.1 µM (active)
c1cc(Cc2cnc[nH]2)ccn1,-110%,–
c1ccc(-c2cc3c(nc2-c2ccccc2)CCNC3)cc1,-45.7% [at 11.4 µM],–
CC1=C(CC[C@H](C)CO)O[C@@H]2C[C@@H]3[C@H]4CC[C@H]5C[C@@H](O)CC[C@]5(C)[C@@H]4CC(=O)[C@@]3(C)[C@@H]12,–,3.98 µM (active)
COc1ccc(-c2oc3cc(OC)ccc3c(=O)c2O)cc1,-94.6%,–
COc1cc2c(cc1OC)C1C(=O)c3c(O)cc4c(c3OC1CO2)C=CC(C)(C)O4 (stereo unspecified),-86.1%,–
O=S(=O)(O)c1cc(N=C=S)ccc1/C=C/c1ccc(N=C=S)cc1S(=O)(=O)O,-67.6%,–
Cc1ccc2oc(-c3ccccc3)cc(=O)c2c1,-78.1%,–
CC(C)C1C(=O)N2CCCC2[C@]2(O)O[C@@](NC(=O)[C@@H]3C=C4c5cccc6[nH]cc(c56)C[C@H]4N(C)C3)(C(C)C)C(=O)N12 (stereo partly specified),-109%,–
CCCCCCCCCc1ccc(OCCOCCOCCOCCOCCOCCOCCOCCOCCO)cc1,-79.6%,–
COc1ccc2[nH]c(C(=O)c3ccccc3)cc2c1,-74.2%,–
CC(C)=CCCC(C)C1CC[C@@]2(C)C3=C(CC[C@@]12C)C1(C)CCC(O)C(C)(C)C1CC3 (stereo partly specified),-76.1%,–
C[C@@]12CC[C@@H]3[C@H](CCC4=CC(=O)CC[C@]43C)[C@@H]1CC[C@@H]2C(=O)Cn1cnc2c(=S)nc[nH]c21,–,3.16 µM (active)
N#CC(C#N)=NNc1cccc(Cl)c1,-80.6%,–
CC(=O)OCC(=O)[C@@]1(O)CCC2C3CC[C@H]4CC(O)CC[C@@]4(C)C3C(=O)C[C@]21C (stereo partly specified),-62.3%,–
COc1cc2c3cc1Oc1c(OC)c(OC)cc4c1[C@@H](Cc1ccc(O)c(c1)Oc1ccc(cc1)C[C@@H]3N(C)CC2)N(C)CC4,-73.7%,–
CC(=O)OC1C[C@]2(C)C(C(C)=O)CCC2C2CCC3=CC(=O)CC[C@@]3(C)C12 (stereo partly specified),-82.2%,–
CC1(C)CC(N=C=O)CC(C)(CN=C=O)C1 (stereo unspecified),-82.8%,–
CC1(C)C(=O)C=C[C@]2(C)C1CC(=O)[C@]1(C)C2CC[C@@]2(C)C(c3ccoc3)OC(=O)C3O[C@@]321 (stereo partly specified),-101%,–
CC(=O)OC1CC[C@@]2(C)C3CC(=O)[C@]4(C)C(C(C)=O)=CCC4C3CC[C@H]2C1 (stereo partly specified),–,5.01 µM (active)
COc1cc2c(cc1OC)C1C(=O)c3c(cc4c(c3O)C=CC(C)(C)O4)OC1CO2 (stereo unspecified),-61.2%,–
CC(=O)O[C@H]1CC[C@@]2(C)[C@@H](CC[C@H]3[C@H]2CC(=O)[C@@]2(C)[C@@H]3C[C@H]3CC(C)=CC(=O)[C@H]32)C1,–,2 µM (active)

# Source: PubChem BioAssay (NCATS)
